From article PMC12136788
The full ranking holds about 24,000 sequences; the median of “enrichment r” is about 0.99, and the highest 2% start at about 3.7. This excerpt belongs to a sample that is enriched for the highest values.

T1: UNK ZnF1-3 (human, UniProt Q9C0B0 31-174)
T1 sequence: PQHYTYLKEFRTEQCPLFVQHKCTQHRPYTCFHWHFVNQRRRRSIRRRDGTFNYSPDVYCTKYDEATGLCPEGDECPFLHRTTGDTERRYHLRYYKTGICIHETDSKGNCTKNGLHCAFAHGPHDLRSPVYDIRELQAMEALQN

B1: 19477749_19479453_500_CDS_ENSMUSG00000028228_ENSMUST00000029885|mouse|control|control (ssRNA)
RNA: GGGAGUUCUACAGUCCGACGAUCUCUGGCUUCCAUUUCAAACAAUACCACUCUGUUAUCCUUUAUUUCUUCUGCUGAAAUCGUAAUACUCCCUUUCCCUGCAGGUUUGCCAUUUUUGAGCACCAGUGGUCGAGUUAGCUUCUUCAACAGAGGAUUGAGCAUCA
B2: chr2:9572718:9572719:+_ENSG00000119203_ENST00000238112|hu_mus|FALSE|FALSE (ssRNA)
RNA: GGGAGUUCUACAGUCCGACGAUCGACGUGGCCGGCAUGGUAACACCAGAACUUGAUUCCUGCAACUUCCUUAACUUCAUGAAAAUUGAUGGUUUCGAUUUUGUCCAUGCUUUCUUCCAAGUCUGUCUCAGUGUACAGCAUGUCCAACAGAGGAUUGAGCAUCA
B3: chr17:61655871:61655872:+_ENSG00000136485_ENST00000310827|hu_hu|FALSE|FALSE (ssRNA)
RNA: GGGAGUUCUACAGUCCGACGAUCGGUGGGGUAUGGGUGGUCAAAGGUGUUUCUGCAAAUAAACUCUGAACUCUCCUCAUCUAAACCAACAAGCUGAACCUUGUUGUUGUACUCCUCCACGAAGCUGCCCAGCGCCAAGCGAAACAACAGAGGAUUGAGCAUCA
B4: chr5:37680062:37680063:+_ENSMUSG00000029121_ENSMUST00000031004|mus_hu|mus_mus_mus_hu_False|1_18 (ssRNA)
RNA: GGGAGUUCUACAGUCCGACGAUCUUUGGGUGUAGCUGGUACCUCGUACACAGGACCGUCAUACAUGCCCCUGGAAACCCCUUGCAAUCCAAAAACCUUAUUCCUGAUUUUGACGCGCUGGUAGAGAUGCUCCGGGAAUGGCUUCAACAGAGGAUUGAGCAUCA
B5: chr17:45747064:45747065:+_ENSG00000108424_ENST00000290158|hu_hu|hu_hu_hu_mus_True|38_98 (ssRNA)
RNA: GGGAGUUCUACAGUCCGACGAUCGCCCACAGUCCACGCAGCUGUAUCUCGAACAACUACACUGGGGUCUUUCAUUAGUUCUAUUAGGGUGGGCAUAGCCUGUAUAACUAAUGGUUUCAGUUGAUUAGGCUCUGGUCCUUCCAACAACAGAGGAUUGAGCAUCA
B6: chr1:244855233:244855234:+_ENSG00000121644_ENST00000302550|hu_mus|hu_hu_hu_mus_True|98_98 (ssRNA)
RNA: GGGAGUUCUACAGUCCGACGAUCCAUCAGAUGGUAGGCAUUGCCUUUAUACUCUUUCCCCAGUUCUUCUACAAUUUUCUCUAUAUCAUCUUCUAGAAAGUCCGUACUUCCUAGAACAACAGCUUCUUUAAAUUUAAAUGUUUCCAACAGAGGAUUGAGCAUCA
B7: chr3:10015032:10015033:+_ENSMUSG00000027533_ENSMUST00000029046|mus_mus|mus_mus_mus_hu_True|58_58 (ssRNA)
RNA: GGGAGUUCUACAGUCCGACGAUCGUUUUUACCAUCACAAGUGAUGAUACAAUCUGGCUUGGCCAUUGCGCCCAUUUUCCUAAGAGCUAUUCCCACUCCUAGCUCCUUCAUGUAUUCAUCAAAGCCUUUGCUGUCCACCAGGCGCAACAGAGGAUUGAGCAUCA
B8: chr14:102449733:102449734:+_ENSG00000197102_ENST00000360184|hu_mus|FALSE|FALSE (ssRNA)
RNA: GGGAGUUCUACAGUCCGACGAUCCAGCACCUGGAGCUUCUCGUACUCGUCGUCCCACGUCUGGAAGACUUCGAAGCAAGCCACCAUGACCUUUUCAAACUCUUCAUAGGCUACAUGCAUCAACUUCCGAGUGCCCAAGACCUUCAACAGAGGAUUGAGCAUCA
B9: chr7:107985766:107985767:+_ENSMUSG00000029461_ENSMUST00000049053|mus_hu|FALSE|FALSE (ssRNA)
RNA: GGGAGUUCUACAGUCCGACGAUCCCCUAGGUAAAUUUUUGUAAGCAAGGUGCCCACUAGGUAGGAAGGCUGCAUUUAAUGCUAAUUUACUGUAAGGUCUAGGGAAGUCCUUUCCGCUUCUCUGGGCCUCAGUUUCCUCAUCUGCAACAGAGGAUUGAGCAUCA
B10: chr6:30403744:30403745:+_ENSMUSG00000029775_ENSMUST00000068259|mus_mus|motif|central (ssRNA)
RNA: GGGAGUUCUACAGUCCGACGAUCAGGAGAAGGCUAAACACUGAUUAUCUAUGGAUUUCGAUUGUGUGUGCUUUCACCUUGCGGCAGUGGAUAACGAAAGAUCAGUCAUACUUUUAAUCUAGAAAUGUUAAUAUUUUCAUCAUACAACAGAGGAUUGAGCAUCA
B11: chr17:64801638:64801639:+_ENSG00000154229_ENST00000413366|hu_mus|hu_hu_hu_mus_False|28_38 (ssRNA)
RNA: GGGAGUUCUACAGUCCGACGAUCUAUAUAUAUAUAUACAUAUGUACACAUAUAUAGUAAAACCCUAGUUAAACGUGUAAAGUAGCCAUUCAUUUUUGAAAUUUUAUCUACAUUUAAAAAUUAAUAUAUCUGAUAGAGUGCCAGCAACAGAGGAUUGAGCAUCA
B12: chr16:35696996:35696997:-_ENSMUSG00000022848_ENSMUST00000023554|mus_mus|FALSE|FALSE (ssRNA)
RNA: GGGAGUUCUACAGUCCGACGAUCAAGACGGGUCCAGGAGCCAUGCAAUGAGUAUGUUUUUGUUUUUGUUUUUUUUAAAAAUCCAUUAUUUAUAGAAAGAAAUAGGUAUUGGCAAAAAUCUGUCCAAUCAAAUACAAUGACUUCCAACAGAGGAUUGAGCAUCA
B13: 98287512_98287632_2604_3pUTR_ENSG00000180543_ENST00000322128|human|control|control (ssRNA)
RNA: GGGAGUUCUACAGUCCGACGAUCUACCUCCCCAGCUGUAUGUAGAAAAAUGUGGUUUUUCAGUUGUUUUCUCUGUGGUACUAUUUAAACAAAAUAAAAAAGAAUAAGGAAAGAAGGAAGGGGAAGGCAGAAGAGGAGGAAAGGCAACAGAGGAUUGAGCAUCA
B14: chr4:140213729:140213730:-_ENSG00000109390_ENST00000265500|hu_mus|FALSE|FALSE (ssRNA)
RNA: GGGAGUUCUACAGUCCGACGAUCGAAGCUGACUGUAUUAUUUCCAAAGUUUAUUCCAAUCCAUUUCUUCUUUUAUACUCCAAAACAUCUUCAUUGUGUGUUUGGAUGAGCUACAAGAUAAUGGUUAAAAUUAGAAAUGUGAGCCAACAGAGGAUUGAGCAUCA
B15: chr14:62153831:62153832:-_ENSMUSG00000021930_ENSMUST00000100496|mus_mus|FALSE|FALSE (ssRNA)
RNA: GGGAGUUCUACAGUCCGACGAUCAUAUUUGUUUAAAUAAGAUUAAAUAAGUUGCCUAGAUCUUUUAAACCAAACCUCAGCAUGGUAUAAUGAAUACAUGGGUUCCUUGGACAACAAUUAGAAGCUCAGUGUUCAGCAUGUGUUCAACAGAGGAUUGAGCAUCA
B16: chr10:57235669:57235670:-_ENSMUSG00000019877_ENSMUST00000020027|mus_hu|FALSE|FALSE (ssRNA)
RNA: GGGAGUUCUACAGUCCGACGAUCAAAUUGUGGAAUACAAUGUCUACACACAGAAUAAGGUUGGGGAAUUAAGCUGAAUUGUUAUAUUCCAUUCACAUUAAUAAAUAUUUUUAAAGAAGAAAUUGUAGAUUUUAAAAGCUUCAUCAACAGAGGAUUGAGCAUCA
B17: chr14:49633609:49633610:-_ENSMUSG00000061244_ENSMUST00000162175|mus_mus|FALSE|FALSE (ssRNA)
RNA: GGGAGUUCUACAGUCCGACGAUCCAUUCAUUUUCUGACACCAACAUUUUCCAGGAUUAUAACAGUCAUGUAGGUUUAUAGAAUUUGAAAUUUAUAAAUUAAAGUAUAGAAUUCAACAUAACAGGGAAAAGAUAAAAAUACAGCCAACAGAGGAUUGAGCAUCA
B18: 48457567_48458910_1668_CDS_ENSG00000079387_ENST00000551330|human|control|control (ssRNA)
RNA: GGGAGUUCUACAGUCCGACGAUCGAGAACUUCAUCCUGAUUCCCAUUACGAAAUACAUUCUUUAUUUCUUUCUCCAUUUCCUCUGUAAUUUCAGGAAAUUCAUCUUCACUAUCAGUUAAUUUAUGACCUUUUUUUUGUGUUUCCAACAGAGGAUUGAGCAUCA
B19: chr11:130013608:130013609:+_ENSG00000084234_ENST00000528499|hu_hu|motif|central (ssRNA)
RNA: GGGAGUUCUACAGUCCGACGAUCAGCAUGUGUCAGACAAUACAAUGGAAGUGGGGUUUCUGAUUAAUUUAAAAAAGAAAACGGCAUCAAAUAUCUGCAAUAGAUCAUUUUUUUCAUUUAAGGUUUAUAUAUCAUAUAUUGUUACAACAGAGGAUUGAGCAUCA
B20: chr4:136876768:136876769:-_ENSMUSG00000006699_ENSMUST00000051477|mus_mus|FALSE|FALSE (ssRNA)
RNA: GGGAGUUCUACAGUCCGACGAUCAAACAACAAACGUUUGUGGGGAUUUUUGUUUUUUUUUUUAAACAAAGAAAACAAAAACUAGCACUCAUUGCUUUUCAGACAAUACAUAAUUAUUCAAAAUUAACUAUUACUGGAAGGGCACAACAGAGGAUUGAGCAUCA
B21: chr14:57341393:57341394:-_ENSMUSG00000021938_ENSMUST00000022507|mus_hu|FALSE|FALSE (ssRNA)
RNA: GGGAGUUCUACAGUCCGACGAUCCUGAAUAUUCAGAAGCUAUAUGAAAUGUAGCUGGAAAUUCCGAUUUCACAGAACAUCAGUGGUUUAUACAAAUUAAACUCCCAUACCCUCCCACCCCCACAUAUACUACUCUAUCUACCCCAACAGAGGAUUGAGCAUCA
B22: chr7:141450121:141450122:+_ENSG00000106028_ENST00000265304|hu_mus|hu_hu_hu_mus_True|68_68 (ssRNA)
RNA: GGGAGUUCUACAGUCCGACGAUCUCAUCCGUUCUAUGCCUUUUCUUUUGUCUGGUCACUCAGAAAUAUAAUAUUAUCAGCUAUGAUUGUUGUUGCUUGCCGCCUCACAUUGUUUUUAUCCAUGUACUCGCCAUAGUCCACUUUCAACAGAGGAUUGAGCAUCA

Target: T1, UNK ZnF1-3
Assay: nsRBNS (natural sequence RNA bind-n-seq); RBNS binding buffer (assumed for nsRBNS): 25 mM Tris pH 7.5, 150 mM KCl, 3 mM MgCl2, 0.01% Triton X-100, 500 ug/ml BSA, 20 U/ml SUPERase-In, 4 C; UNK is unkempt and MSI1 is Musashi-1; names of the RNAs are library labels; protein concentration not given here; high values mean tight binding

For B1, which binding signal is on record?
Its binding signal is 0.645 enrichment R.

With B2 as the binder, how does the binding signal read?
Its binding signal is 0.798 enrichment R.

For B3, which binding signal is on record?
The binding signal was 1.21 enrichment R.

How did the binding signal turn out when B4 was run?
Its binding signal is 0.867 enrichment R.

How did the binding signal turn out when B5 was run?
Its binding signal is 0.573 enrichment R.

How did the binding signal turn out when B6 was run?
Its binding signal is 1.59 enrichment R.

For B7, which binding signal is on record?
The binding signal was 0.594 enrichment R.

For B8, which binding signal is on record?
Its binding signal is 1.2 enrichment R.

With B9 as the binder, how does the binding signal read?
Its binding signal is 0.876 enrichment R.

With B10 as the binder, how does the binding signal read?
The binding signal was 0.934 enrichment R.

With B11 as the binder, how does the binding signal read?
The binding signal was 2.54 enrichment R.

B12 was tested. Which binding signal did it give?
The binding signal was 2.16 enrichment R.

For B13, which binding signal is on record?
Its binding signal is 3.05 enrichment R.

Which binding signal does the source give for B14 here?
The binding signal was 1.21 enrichment R.

How did the binding signal turn out when B15 was run?
Its binding signal is 0.982 enrichment R.

B16 was tested. Which binding signal did it give?
Its binding signal is 6.49 enrichment R.

Which binding signal does the source give for B17 here?
Its binding signal is 5.9 enrichment R.

Which binding signal does the source give for B18 here?
Its binding signal is 0.373 enrichment R.

With B19 as the binder, how does the binding signal read?
Its binding signal is 5.2 enrichment R.

With B20 as the binder, how does the binding signal read?
Its binding signal is 0.695 enrichment R.

B21 was tested. Which binding signal did it give?
Its binding signal is 4.65 enrichment R.

B22 was tested. Which binding signal did it give?
The binding signal was 0.465 enrichment R.
